# For part of these data: Measured potencies and affinities stand elsewhere. Activity calls are given as the source filed them. Unless noted, no stated cut-off is given here; in the data, active means inhibition above about 80%; inactive means the rest.
# Experiments:
# [1] = blockers of polyQ-driven CASP3 activation – cell-based (AID 1583); conditions: polyglutamine-induced caspase-3 activation, cell assay; stronger effect = higher value;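 tested at 10 µM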
# [2] = yeast 75Q aggregation reduction – 75Q-TubU reporter (AID 1593); conditions: Yeast 75Q polyglutamine aggregation reporter
# [3] = restoration of touch response, mutant HTT neurons – whole organism, C. elegans mechanosensory neurons, N-terminal huntingtin (AID 1599); conditions: C. elegans polyQ-huntingtin mechanosensory neurons, stronger effect = higher value
# [4] = blockers of cytochrome c efflux from mitochondria – biochemical, purified mitochondria (AID 1603); conditions: stronger effect = lower value;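 further: mouse liver mitochondria challenged with calcium chloride; signal normalized to the plate average as 100%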
# [5] = polyglutamine aggregate formation blockers (AID 1604); conditions: polyglutamine-induced protein aggregation inhibition assay; stronger effect = higher value; tested at 2.5 µM
# [6] = glutamate transport activators, MN-1 cells, MN-1 cell line (AID 1612); conditions: MN-1 motor neuron cells, stronger effect = higher value;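 further: tested at 1 µM final; 0% = mean of DMSO vehicle wells on each plate; positive means more glutamate uptake than control and negative means less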
# [7] = 75Q-TubH aggregate inhibition, S. cerevisiae, yeast (AID 1616); conditions: S. cerevisiae 75Q-TubH polyglutamine aggregation suppression; stronger effect = higher value
# [8] = GFP-Q80 aggregate reduction, neuronal-like cells, cell-based, NGF-treated PC12, GFPQ80 (AID 1614); conditions: PC12 NGF-treated GFP-polyQ80 inclusion reduction;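 further: lower means fewer inclusions and 0 means no inclusions at all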
# [9] = growth inhibition, single agents and combos, LFS_MB_1R, cell-based, cisplatin or BGB combos, synergistic combos for chromothripsis tumors (AID 1671452); conditions: LFS_MB_1R medulloblastoma cells, stronger effect = higher value;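 further: cells exposed for 96 hours before readout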
# [10] = growth inhibition, single agents and combos, CRL2098, cell-based, BGB or cisplatin IC20 combos, synergistic combos for chromothripsis tumors (AID 1671454); conditions: CRL2098 osteosarcoma cells, drug combinations, stronger effect = higher value;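 further: cells exposed for 96 h before readout; 0% = vehicle DMSO and 100% = killing by high DMSO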
# [11] = growth inhibition, single agents and combos, HD-MB03, cell-based, BGB or cisplatin IC20 combos, synergistic combos for chromothripsis tumors (AID 1671455; in the data active means inhibition above about 83%;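 further: 0% = vehicle DMSO and 100% = high DMSO as cytotoxic control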); conditions: HD-MB03 medulloblastoma cells, stronger effect = higher value
# [12] = growth inhibition, single agents and combos, UWB1.289, cell-based, BGB or cisplatin combos, synergistic combos for chromothripsis tumors (AID 1671456); conditions: UWB1.289 ovarian carcinoma cells, stronger effect = higher value;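 further: cells exposed to compound for four days; 0% = vehicle DMSO and 100% = killing by high DMSO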
# [13] = growth inhibition, single agents and combos, LFS_MB_2R, cell-based, cisplatin combos, synergistic combos for chromothripsis tumors (AID 1671457); conditions: LFS_MB_2R medulloblastoma cells, stronger effect = higher value;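 further: cells exposed to compound for four days before readout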
# [14] = UWB1.289_BRCA1 ovarian cancer growth, cell-based, BGB or cisplatin combinations (AID 1671459); conditions: UWB1.289 BRCA1 ovarian carcinoma, drug combinations, stronger effect = higher value
# [15] = drug combination toxicity in non-malignant astrocytes – cell-based, BGB or cisplatin IC20 combos, cytotoxicity control for chromothriptic childhood tumor combination screen (AID 1671460); conditions: Human astrocytes, viability inhibition, drug combinations, at 0.5 µM, stronger effect = higher value;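 further: cells exposed to compounds for 96 hours before viability readout; 0% = vehicle and 100% = killing control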
# [16] = measured here: combination with cisplatin, at 0.5 µM
# [17] = measured here: combination with cisplatin, at 5 µM
smiles,measurement,setting,value
CCN(CC)CCOc1ccc2c(c1)C(=O)c1cc(OCCN(CC)CC)ccc1-2,inhibition,[1],-90.6%
same,score,[2],1.3
same,rescue above control,[3],-4.59
same,cytochrome c release ratio,[4],0.81
same,inhibition of aggregation,[5],63.2%
same,glutamate uptake change,[6],22.5%
same,aggregation suppression score,[7],1.61
CC[C@@H](CO)NCCN[C@@H](CC)CO,inhibition,[1],-11.7%
same,score,[2],1.09
same,rescue above control,[3],2.87
same,cytochrome c release ratio,[4],1.07
same,inhibition of aggregation,[5],43.6%
same,glutamate uptake change,[6],-22.3%
same,inclusion score,[8],2
same,aggregation suppression score,[7],1.18
CC(=O)NC(Cc1ccccc1)C(=O)O (stereo not given),inhibition,[1],6.15%
same,score,[2],1.35
same,rescue above control,[3],4.38
same,cytochrome c release ratio,[4],0.42
same,inhibition of aggregation,[5],85.9%
same,glutamate uptake change,[6],12.1%
same,inclusion score,[8],2
same,aggregation suppression score,[7],1.23
C[C@@H](CN1CC(=O)NC(=O)C1)N1CC(=O)NC(=O)C1,inhibition,[9]; at 0.5 µM,-13.2% (inactive)
same,inhibition,"[9]; measured here: combination with BGB IC40, at 0.05 µM",-25.5%
same,inhibition,[9]; [16],-32.2%
same,inhibition,[9]; [17],-35.9%
same,inhibition,[10]; at 0.5 µM,-49.6% (inactive)
same,inhibition,"[10]; measured here: combination with BGB at IC20, at 0.5 µM",-22.2%
same,inhibition,"[10]; measured here: combination with cisplatin at IC20, at 0.5 µM",-110%
same,inhibition,[11]; at 0.5 µM,-16.4% (inactive)
same,inhibition,"[11]; measured here: combo with BGB at IC20, at 0.5 µM",-23.7%
same,inhibition,"[11]; measured here: combo with cisplatin at IC20, at 0.5 µM",-12.8%
same,inhibition,[12]; at 0.5 µM,-10.9% (inactive)
same,inhibition,"[12]; measured here: inhibition with BGB combination, at 0.05 µM",-2.15%
same,inhibition,"[12]; measured here: inhibition with cisplatin combination, at 0.05 µM",-21.4%
same,inhibition,[13]; at 0.5 µM,-10.5% (inactive)
same,inhibition,[13]; [16],-11.4%
same,inhibition,[13]; [17],-5.98%
same,inhibition,"[14]; BGB combination, concentration series, at 5 µM",-10.8%
same,inhibition,[14]; at 0.5 µM,-7.98% (inactive)
same,inhibition,"[14]; cisplatin combination, concentration series, at 5 µM",-4.24%
same,inhibition,[15],0.89% (inactive)
same,inhibition,[15]; measured here: combo with BGB IC20,-5.32%
same,inhibition,[15]; measured here: combo with cisplatin IC20,12.3%
